Data as given in PubChem BioAssay AID1851 (National Center for Advancing Translational Sciences (NCATS), 2009).
The campaign covered roughly 16,000 compounds. About 4,000 (25%) were called active. Roughly 26% stayed inconclusive and do not appear here. The call rests on the fitted dose curve; in most records, active means well fitted curve in the direction sought with a large enough effect; inconclusive means small, poorly fitted or top-dose-only effect, or effect the other way; inactive means no such curve, though single readings can be large or run the other way. A selection follows.

Each compound was assayed against Cytochrome P450 2C9 (Homo sapiens) (UniProt P11712) (assay: Cytochrome panel assay with activity outcomes). Details: recombinant CYP, pro-luciferin dealkylation, luminescence, p450-cyp2c9; series mostly up to 57.1 µM.
On the % scale 0 is the no-effect control and ±100 the full control effect.

Cytochrome P450 2C9 (Homo sapiens), sequence (P11712 whole entry, looked up): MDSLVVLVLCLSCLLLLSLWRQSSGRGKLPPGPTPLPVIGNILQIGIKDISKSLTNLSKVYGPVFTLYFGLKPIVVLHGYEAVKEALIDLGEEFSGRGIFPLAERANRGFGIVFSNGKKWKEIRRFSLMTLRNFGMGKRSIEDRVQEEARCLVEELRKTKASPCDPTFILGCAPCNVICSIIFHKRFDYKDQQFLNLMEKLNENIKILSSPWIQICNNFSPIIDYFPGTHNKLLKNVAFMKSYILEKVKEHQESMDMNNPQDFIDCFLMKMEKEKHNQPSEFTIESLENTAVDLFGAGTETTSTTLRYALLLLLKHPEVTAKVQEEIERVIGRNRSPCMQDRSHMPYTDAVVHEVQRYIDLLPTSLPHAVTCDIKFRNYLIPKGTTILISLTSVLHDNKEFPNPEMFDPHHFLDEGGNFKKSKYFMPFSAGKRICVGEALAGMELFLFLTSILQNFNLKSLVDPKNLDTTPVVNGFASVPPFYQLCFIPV

| SMILES | AC50 | activity, negative = inhibition |
| --- | --- | --- |
| Cc1ccc(S(=O)(=O)N2CCCC(C(=O)NCCCN3CCCCC3C)C2)cc1 (configuration not stated) | inactive | – |
| CCOC(=O)c1cnc2c(cnn2C)c1NCCCN(C)C | inactive | – |
| Cc1cc(C)c(O)c(Cc2cccc(Cc3cc(C)cc(C)c3O)c2O)c1 | – | 11.7% [at 11.4 µM] (inactive) |
| O=C(COC(=O)c1cccc(S(=O)(=O)N2CCN(c3ccccc3)CC2)c1)NCc1ccco1 | 2.24 µM (active) | – |
| O=c1c2ccc([N+](=O)[O-])c3cccc(c32)c2nc3ccccc3n12 | inactive | – |
| CC[C@H](NC(C)C)[C@H](O)c1ccc(O)c(O)c1 | inactive | – |
| COc1ccccc1CNc1ncncc1-c1ccccc1Cl | – | -27.8% [at 2.29 µM] (inactive) |
| CNCC[C@H](Oc1ccccc1OC)c1ccccc1 | inactive | – |
| Cc1c(Br)c([N+](=O)[O-])nn1CC(=O)NCc1cccs1 | inactive | – |
| N=c1nc(N2CCCCC2)cc(N)n1O | inactive | – |
| CC(C)(C)C(=O)Nc1cccc(-c2nc3ccccc3c(=O)o2)c1 | 12.6 µM (active) | – |
| CCOC(=O)C(C)CC(C)C(=O)N1CCOCCN(C(=O)C(C)CC(C)C(=O)OCC)CCOCC1 (configuration not stated) | inactive | – |
| CC1(C)CC(=O)c2c(Cc3ccccc3)n[nH]c2C1 | 14.1 µM (active) | – |
| Cc1ccc2[nH]c3nc(CCCn4ccnc4-c4ccccc4)nnc3c2c1 | – | -17.6% [at 11.4 µM] (inactive) |
| C[C@](N)(Cc1ccc(O)c(O)c1)C(=O)O | inactive | – |
| CCCNC(=O)OC[C@@H]1O[C@H](c2ccccc2)C=C[C@@H]1Oc1ccc(OC)cc1 | – | -29.7% [at 11.4 µM] (inactive) |
| C(=N/Nc1nnc2c(n1)[nH]c1ccccc12)/c1cccnc1 | – | -16.8% [at 11.4 µM] (inactive) |
| CCN(CC)CCc1nc(-c2ccccc2)no1 | inactive | – |
| CCCCOc1cc(C(=O)NCCN(CC)CC)c2ccccc2n1 | inactive | – |
| COc1nc(C)nc(Cl)c1NC1=NCCN1 | inactive | – |
| Nc1ccc(S(=O)(=O)Nc2ccc(Cl)nn2)cc1 | – | 15.8% [at 25.6 µM] (inactive) |
| CCn1c(COc2ccccc2)nnc1SCC(=O)c1cccc([N+](=O)[O-])c1 | 22.4 µM (active) | – |
| CC(C)(C)CNC(CO)C12CC3CC(CC(C3)C1)C2 (configuration not stated) | inactive | – |

| SMILES | AC50 | activity, negative = inhibition |
| --- | --- | --- |
| CC1=NN(c2ccccc2)C(=O)C1 | inactive | – |
| COc1ncc2nc(-c3cn(C)c4ccccc34)c(=O)n(CCC#N)c2n1 | inactive | – |
| CC[N+](C)(CC)CCOC(=O)C1c2ccccc2Oc2ccccc21 | – | 9.19% [at 25.6 µM] (inactive) |
| CCOC(=O)CSC1=C(C#N)C(c2sccc2C)C(C(C)=O)=C(C)N1 (configuration not stated) | 1.78 µM (active) | – |
| C=CCN(CC=C)CC(O)Cn1c2ccccc2c2ccccc21 (configuration not stated) | 14.1 µM (active) | – |
| O=C(c1ccncc1)N1CCC2(CC1)CN(Cc1cc(C(F)(F)F)cc(C(F)(F)F)c1)C2 | inactive | – |
| CC(=O)COC(=O)CCc1nc2ccccc2[nH]c1=O | inactive | – |
| CO[C@H]1COC(=O)[C@H]2CCCN2C(=O)[C@@H](C)COC(=O)C/C=C\[C@@H]1C | – | 7.11% [at 11.4 µM] (inactive) |
| CS(=O)(=O)N1CCC2(CC1)CN(c1ccncc1)C2 | 15.8 µM (active) | – |
| COc1ccc(C(=O)N2CCC3(CCN(C(=O)Nc4cccc(F)c4)CC3)CC2)cc1 | inactive | – |
| COc1ccc2nccc(C(=O)O)c2c1 | – | 4.55% [at 25.6 µM] (inactive) |
| CN1c2ccccc2Oc2c(c(=O)n(C)c(=O)n2C)C1c1cccc([N+](=O)[O-])c1 (configuration not stated) | 4.47 µM (active) | – |
| COc1ccc(NC(=O)C2CC(=O)NC3=C2C(=O)CC(C)(C)C3)cc1 (configuration not stated) | inactive | – |
| Cc1ccc(C(=O)COC(=O)CNC(=O)Cc2ccccc2)cc1[N+](=O)[O-] | 14.1 µM (active) | – |
| S=C1NCN2CCN(CC2)CNC(=S)C(=S)NCN2CCN(CC2)CNC1=S | – | -2.75% [at 11.4 µM] (inactive) |
| COc1ccc(Oc2ncc3nc(CCc4ccccc4)c(=O)n(C4CC4)c3n2)cc1 | 12.6 µM (active) | – |
| COc1ccc(-c2nc3cnc(N4CCN(C)CC4)nc3n(Cc3ccc(F)cc3)c2=O)cc1 | inactive | – |
| COc1cccc(C=NC=Nc2cccc(OC)c2)c1 | inactive | – |
| CN1Cc2c(N)cccc2[C@H](c2ccccc2)C1 | inactive | – |
| CCN1CCN(CC(=O)N2c3ccccc3CC2C)CC1 (configuration not stated) | inactive | – |
| CC(C)OC(=O)c1cc2c(ccn2C)n1CC(=O)N1CCC(Cc2ccccc2)CC1 | 14.1 µM (active) | – |
| CCOc1c2ccc(C(=O)NCc3ccc4c(c3)OCO4)cc2nn1CC | 14.1 µM (active) | – |
| C[C@H](NCCc1ccc(O)cc1)[C@@H](O)c1ccc(O)cc1 | inactive | – |

| SMILES | AC50 | activity, negative = inhibition |
| --- | --- | --- |
| O=S(=O)(c1ccc(F)cc1)n1ccc(-c2cnc(-c3ccccc3)s2)n1 | 7.94 µM (active) | – |
| CC1CC2(CCCCC2)N2C(=O)C(=O)c3cccc1c32 (configuration not stated) | 5.01 µM (active) | – |
| Cc1[nH]n(C(C)(C)C)c(=O)c1Sc1ccc(Cl)cc1 | 12.6 µM (active) | – |
| C[C@H](Oc1ccccc1)C(=O)N[C@@H]1C(=O)N2[C@@H]1SC(C)(C)[C@@H]2C(=O)O | – | -13.8% [at 25.6 µM] (inactive) |
| O=C(NCC1CCCO1)c1ccc2c(=O)n(Cc3ccco3)c(SCC(=O)N3CCCC3)nc2c1 (configuration not stated) | 2.24 µM (active) | – |
| O=C(N/N=C/c1cccnc1)c1ccc([N+](=O)[O-])cc1 | inactive | – |
| CC1=NS(=O)(=O)c2cc(Cl)ccc2N1 | inactive | – |
| O=C(NC1CCCCC1)C1CC=CCC1C(=O)OCC(Cl)=C(Cl)Cl (configuration not stated) | 1.41 µM (active) | – |
| CCc1nc(SCC(=O)c2ccc(Cl)s2)c2oc3ccccc3c2n1 | 1.12 µM (active) | – |
| COC(=O)c1scc(C)c1NC(=O)Cc1ccccc1 | inactive | – |
| Clc1ccccc1-c1nc(NC2CCNCC2)c2ccccc2n1 | – | 2.89% [at 2.29 µM] (inactive) |
| Nc1ccc(S(=O)(=O)Nc2ncccn2)cc1 | – | -7.42% [at 25.6 µM] (inactive) |
| COc1cccc(-c2nccc(NCc3ccc(OC)cc3OC)n2)c1 | – | -22.3% [at 2.29 µM] (inactive) |
| CN(Cc1ccco1)c1cc(-c2ccoc2)ncn1 | – | -1.76% [at 2.29 µM] (inactive) |
| CC(C)C[C@H](NC(=O)[C@@H](O)[C@H](N)Cc1ccccc1)C(=O)O | inactive | – |
| N/C(=N\c1nc2ccccc2o1)NC(=O)c1ccccc1F | 12.6 µM (active) | – |
| Cc1noc(C)c1C(=O)N1CCC2(CCN(Cc3cc(C(F)(F)F)cc(C(F)(F)F)c3)CC2)CC1 | inactive | – |
| CN(C)CC(C)(C)CN1c2ccccc2Sc2ccccc21 | – | -2.35% [at 11.4 µM] (inactive) |
| CCC/C=C(\CCC)C(NS(C)(=O)=O)c1ccccc1 (configuration not stated) | inactive | – |
| COc1ccc(-c2cc(C3CCN(c4cc(Cl)nc(N)n4)CC3)[nH]n2)cc1 | 14.1 µM (active) | – |
| CC(C)CN1CC[C@@]2(CCCN(C(=O)c3csnn3)C2)C1 | inactive | – |
| COc1ccc(Oc2ncc3nc(-c4cc(F)cc(F)c4)c(=O)n(C)c3n2)cc1 | inactive | – |
| NC[C@H]1O[C@H](n2cnc3c(N)ncnc32)C[C@@H]1O | – | 11.4% [at 11.4 µM] (inactive) |

| SMILES | AC50 | activity, negative = inhibition |
| --- | --- | --- |
| NC(N)=Nc1ccc(Cl)cc1 | inactive | – |
| C[C@H](N)C1CCC(C(=O)Nc2ccncc2)CC1 (some centres not stated) | inactive | – |
| COc1ccc2c(c1)N(C[C@@H](C)CN(C)C)c1ccccc1S2 | inactive | – |
| COc1ccccc1-c1cc(Nc2ccc(F)cc2)ncn1 | – | -2.06% [at 2.29 µM] (inactive) |
| COc1ccc(NC(=O)CC#N)cc1OC | inactive | – |
| CC1(C)[C@@H]2CC[C@]1(C)[C@@H](OC(=O)CSC#N)C2 | – | -16.1% [at 11.4 µM] (inactive) |
| O=C(Nc1ccccc1C(=O)NCC1CCCO1)c1ccc(Cl)cc1Cl (configuration not stated) | 10 µM (active) | – |
| COc1cc(C=O)ccc1OCCOCCOc1ccccc1Cl | 12.6 µM (active) | – |
| CCON=C1C(C)(C)C(C)(C)C(C)(C)C1(C)C | – | 4.67% [at 11.4 µM] (inactive) |
| Cc1ccccc1C(=O)Nc1cccc(NC(=S)NC(=O)c2cccs2)c1 | 3.55 µM (active) | – |
| COC(=O)C1(CC(C)C)C=C2C(=C(C(C)C)C(=O)C2C)CN1 (configuration not stated) | 12.6 µM (active) | – |
| Cc1cc(NC(=O)C2=C(O)c3ccccc3S(=O)(=O)N2C)no1 | inactive | – |
| CCCC[S@@](=N)(=O)CC[C@@H](N)C(=O)O | inactive | – |
| O=c1c2cnn(-c3ccccc3)c2nnn1/N=C/c1cccnc1 | inactive | – |
| CN1c2ccccc2C(O)=C(C(=O)Nc2ccccc2)S1(=O)=O | 2.82 µM (active) | – |
| O=C1[C@@H]2C=CC=CC2=NC(=S)N1CCN1CCC(=C(c2ccc(F)cc2)c2ccc(F)cc2)CC1 | 31.6 µM (active) | – |
| Cc1ccc(-c2n[nH]c(=S)n2/N=C/c2cccn2C)cc1 | 12.6 µM (active) | – |
| CC(C)(C(=O)c1cccnc1)c1cccnc1 | inactive | – |
| COc1ccc(C(=O)N2CC3(CC(c4ccc(Cl)cc4)=NO3)C[C@H]2C(=O)NCC(N)=O)cc1 (some centres not stated) | inactive | – |
| C#CCOCCCC(=O)O | – | 14.4% [at 11.4 µM] (inactive) |
| CN(C)C(=O)c1ccc(-c2nccc(N(C)Cc3ccco3)n2)cc1 | – | 0.769% [at 2.29 µM] (inactive) |
| COC(=O)c1ccc(C(=O)OC)c(NC(=S)N2CCN(c3ccccc3)CC2)c1 | 6.31 µM (active) | – |
| CCC/C=C(\CCC)C(NS(=O)(=O)c1cccc2cccnc12)c1ccc(-c2ccccc2)cc1 (configuration not stated) | 2 µM (active) | – |
